Results from PubChem BioAssay (Tox21).
Results filed as inconclusive are left out. Values without a mark were called inactive. Calls follow the shape of the full dose curve.

target: Peroxisome proliferator-activated receptor delta (Homo sapiens) (UniProt Q03181); test: qHTS assay to identify small molecule agonists of the peroxisome proliferator-activated receptor delta (PPARd) signaling pathway (AID 743212); details: HEK293H PPARd-UAS-bla, beta-lactamase FRET ratio, 17 h; series mostly up to 62.6 µM; activation: at the top concentration
Sequence (Q03181 whole entry, looked up): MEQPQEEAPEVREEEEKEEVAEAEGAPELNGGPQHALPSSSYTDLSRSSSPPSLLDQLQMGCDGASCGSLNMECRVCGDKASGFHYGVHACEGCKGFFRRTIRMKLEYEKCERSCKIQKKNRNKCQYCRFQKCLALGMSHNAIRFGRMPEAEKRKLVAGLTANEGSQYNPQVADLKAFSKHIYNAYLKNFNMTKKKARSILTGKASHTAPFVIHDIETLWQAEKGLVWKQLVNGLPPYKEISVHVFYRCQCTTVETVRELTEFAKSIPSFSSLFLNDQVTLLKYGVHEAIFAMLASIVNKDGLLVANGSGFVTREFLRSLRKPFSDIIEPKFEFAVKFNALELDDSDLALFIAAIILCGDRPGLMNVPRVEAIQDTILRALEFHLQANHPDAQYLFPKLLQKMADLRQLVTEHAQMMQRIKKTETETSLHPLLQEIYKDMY
Text: U.S. Tox21 Program National Center for Advancing Translational Sciences [NCATS] NIH Chemical Genomics Center [NCGC] U.S. Environmental Protection Agency [EPA] National Institutes of Environmental Health Sciences [NIEHS] National Toxicology Program [NTP] U.S. Food and Drug Administration [FDA] Tox21 Assay Overview: The peroxisome proliferator-activated receptors (PPARs) are lipid-activated transcription factors of the nuclear receptor superfamily with three distinct subtypes namely PPAR alpha, PPAR delta (PPARd) and PPAR gamma. All these subtypes heterodimerizes with Retinoid X receptor (RXR) and have different physiological functions. […] To identify the compounds that activate PPAR-delta signaling, GeneBLAzer PPAR delta UAS-bla HEK293H cell line (Invitrogen, Carlsbad, CA, USA) containing a beta-lactamase reporter gene under the control of an Upstream Activator Sequence (UAS) was used to screen the Tox21 compound library.
Tox21 Assay Protocol Summary: PPARd-bla cells were dispensed at 3000 cells/6uL/well in 1536-well black wall/clear bottom plates using a Multidrop Combi (Thermo Fisher Scientific, Waltham, MA) dispenser. After the assay plates were incubated at 37 C and 5% CO2 for 5 h, 23 nL of compounds dissolved in DMSO, positive controls or DMSO only was transferred to the assay plate by a Pintool station (Kalypsys, San Diego, CA). The assay plates were incubated at 37C for 17 h. After 1 uL of LiveBLAzerTM B/G FRET substrate was added using a Bioraptr Flying Reagent Dispenser (FRD) workstation (Beckman Coulter, Indianapolis, IN, USA), the plates were incubated at room temperature for 2 h, and fluorescence intensity was measured by an Envision plate reader (PerkinElmer, Shelton, CT).
% is scaled to controls: 0 for no effect and ±100 for the full control effect.

Row | SMILES | activation
1 | CCCC(CCC)(C(=O)OCC)C(=O)OCC | 2.96%
2 | C[C@]12C(=O)OC(=O)[C@H]1[C@H]1C=C[C@@H]2C1 | -0.753% [at 81.1 µM]
3 | C=CC(C)(O)CC/C=C(\C)CCC=C(C)C (stereo not given) | 1.11%
4 | N#Cc1ccc(C(c2ccc(C#N)cc2)n2cncn2)cc1 | -2.03%
5 | COc1ccccc1OCC(O)COC(N)=O (stereo not given) | 4.58%
6 | CC(CNC1CCCCC1)OC(=O)c1ccccc1 (stereo not given) | -0.021%
7 | CCN(CC)CCOc1ccc(Cc2ccccc2)cc1 | 0.776%
8 | C=C(C)C(=O)OCCOP(=O)(O)O | -1.05% [at 81.1 µM]
9 | C/C(=N\O)[C@@H](C)NCC(C)(C)CN[C@H](C)/C(C)=N/O | 3.42%
10 | CCOC(=O)c1cc(=O)c2c(OCC(COc3cccc4oc(C(=O)OCC)cc(=O)c34)OC(=O)[C@@H](N)CCCCN)cccc2o1 | -0.729%
11 | O=C1Nc2ccc([N+](=O)[O-])cc2C1=O | 6.2%
12 | COc1nc(C)nc(NC(=O)NS(=O)(=O)c2ccccc2OCCCl)n1 | -3.09%
13 | O=C1CCCCC1C1CCCCC1 (stereo not given) | 7.16%
14 | CCCc1c2oc(C(=O)O)cc(=O)c2cc2c(=O)cc(C(=O)O)n(CC)c12 | 2.91%
15 | CCCOc1ccc2c(c1)CC[C@@H]1[C@@H]2CC[C@]2(C)C(OC)CC[C@@H]12 (stereo not given in full) | 1.42%
16 | Cc1nnc(SCC2=C(C(=O)O)N3C(=O)[C@@H](NC(=O)Cn4cnnn4)[C@H]3SC2)s1 | 2.49%
17 | CC1=C(O)C(=O)OC1C (stereo not given) | -0.131%
18 | C[C@@H]1CN(c2c(F)c(N)c3c(=O)c(C(=O)O)cn(C4CC4)c3c2F)C[C@H](C)N1 | 2.57% [at 29.1 µM]
19 | Cc1cn([C@@H]2O[C@H](CO)[C@@H](O)[C@@H]2F)c(=O)[nH]c1=O | 1.02%
20 | CN(CC1(C)CCCO1)S(=O)(=O)c1ccc(Cl)c(S(N)(=O)=O)c1 (stereo not given) | -2.9%

Row | SMILES | activation
21 | Cc1c(-c2ccccc2)oc2c(C(=O)OCCN3CCCCC3)cccc2c1=O | 2.86%
22 | CCN[C@H]1CN(CCCOC)S(=O)(=O)c2sc(S(N)(=O)=O)cc21 | 1.66%
23 | CCCCCCCCCC/C=C/C#N | -1.03%
24 | Nc1cccc(S(=O)(=O)O)c1 | 0.0368%
25 | CCCOCCC | -5.92%
26 | CCN(CC)CC1CCCCN1CC(=O)N1c2ccccc2C(=O)Nc2cccnc21 (stereo not given) | -0.713%
27 | Cc1c(C(=O)NCCO)[n+](=O)c2ccccc2n1[O-] | -2.92%
28 | CN1CCN(c2c(F)cc3c(=O)c(C(=O)O)cn4c3c2SCC4)CC1 | 0.77%
29 | CN1CCN(c2c(F)cc3c(=O)c(C(=O)O)cn(CCF)c3c2F)CC1 | 3.79%
30 | O=C(O)[C@@H]1CSCN1 | 1.46%
31 | FC(F)(F)c1ccccc1 | 0.673%
32 | NC(=O)NS(=O)(=O)c1ccc(Cl)cc1 | -4.45%
33 | CCC(=O)O[C@]1(C(=O)SCF)[C@H](C)C[C@H]2[C@@H]3C[C@H](F)C4=CC(=O)C=C[C@]4(C)[C@@]3(F)[C@@H](O)C[C@@]21C | 0.042%
34 | FC(F)(F)C(F)(F)C(F)(F)C(F)(F)C(F)(F)C(F)(F)C(F)(F)C(F)(F)Br | -2.47%
35 | CCN(O)CC | 0.359%
36 | Cc1ccc(C)c(N)c1 | 0.0411%
37 | CCCS(=O)c1ccc2nc(NC(=O)OC)[nH]c2c1 (stereo not given) | -4.43%
38 | COC(=O)/C=C(/C)N | -0.331%
39 | CN(C)Cc1ccccc1 | -3.15% [at 81.1 µM]
40 | O=CCCc1ccccc1 | 1.29%
